Measurements as given in PubChem BioAssay AID1159580 (chemical genetic matrix, 2015).
The whole screen tested about 5,500 compounds, of which about 2,000 (36%) were called active. Another 18% or so got no clear call; they are omitted. Cut-off read from the data, not from the text of the source: active = normalized growth mostly below about 0.91 (no sharp cut-off); inconclusive = no clear call, values can overlap the other calls; inactive = mostly above about 0.92. Some of the results follow.

Test: chemical genetic growth profiling, strain panel (AID 1159580);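 note: tested at 20 µM; growth read once vehicle control cultures reached saturation at 30 °C; 1 = growth at the plate median or of vehicle wells; lower values mean less growth of the strain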
Conditions: growth OD

Measured: normalized growth

Cc1c(NC(=O)c2cccnc2)c(=O)n(-c2ccccc2)n1C
inactive: S. cerevisiae deletion strains, locus YJR066W, strain TOR1, hits give low values 0.958 | S. cerevisiae deletion strains, locus YJR075W, strain HOC1, hits give low values 0.99 | S. cerevisiae deletion strains, locus YKL009W, strain mrt4, hits give low values 0.958 | S. cerevisiae deletion strains, locus YKL068W, hits give low values 0.99 | S. cerevisiae deletion strains, locus YKL085W, strain MDH1 (second series), hits give low values 0.988 | S. cerevisiae deletion strains, locus YKL085W, strain MDH1, hits give low values 0.988 | S. cerevisiae deletion strains, locus YKL160W, strain elf1, hits give low values 1.02 | S. cerevisiae deletion strains, locus YKL190W, strain CNB1, hits give low values 0.989 | S. cerevisiae deletion strains, locus YKR001C, strain vps1, hits give low values 0.991 | S. cerevisiae deletion strains, locus YKR026C, strain gcn3, hits give low values 0.997 | S. cerevisiae deletion strains, locus YKR091W, strain srl3, hits give low values 1 | S. cerevisiae deletion strains, locus YLL001W, strain dnm1, hits give low values 0.986 | S. cerevisiae deletion strains, locus YLL026W, hits give low values 0.993 | S. cerevisiae deletion strains, locus YLL041C, strain sdh2, hits give low values 0.996 | S. cerevisiae deletion strains, locus YLR027C, strain aat2, hits give low values 1 | S. cerevisiae deletion strains, locus YLR039C, strain RIC1, hits give low values 0.974 | S. cerevisiae deletion strains, locus YLR058C, strain SHM2, hits give low values 0.982 | S. cerevisiae deletion strains, locus YLR102C, strain apc9, hits give low values 0.989 | S. cerevisiae deletion strains, locus YLR113W, strain HOG1, hits give low values 1.06 | S. cerevisiae deletion strains, locus YLR221C, strain rsa3, hits give low values 1.01 | S. cerevisiae deletion strains, locus YLR258W, strain gsy2, hits give low values 0.997 | S. cerevisiae deletion strains, locus YLR262C, strain YPT6 (second series), hits give low values 1.02 | S. cerevisiae deletion strains, locus YLR262C, strain YPT6, hits give low values 0.961 | S. cerevisiae deletion strains, locus YLR268W, strain sec22, hits give low values 0.982 | S. cerevisiae deletion strains, locus YLR320W, strain mms22, hits give low values 1 | S. cerevisiae deletion strains, locus YLR330W, strain CHS5, hits give low values 1 | S. cerevisiae deletion strains, locus YLR342W, strain FKS1 (second series), hits give low values 1.09 | S. cerevisiae deletion strains, locus YLR342W, strain FKS1, hits give low values 1 | S. cerevisiae deletion strains, locus YLR357W, strain rsc2, hits give low values 0.963 | S. cerevisiae deletion strains, locus YLR370C, strain arc18, hits give low values 1 | S. cerevisiae deletion strains, locus YLR371W, strain rom2, hits give low values 0.998 | S. cerevisiae deletion strains, locus YLR384C, strain iki3, hits give low values 0.999 | S. cerevisiae deletion strains, locus YLR418C, strain cdc73, hits give low values 1.01 | S. cerevisiae deletion strains, locus YML016C, strain PPZ1, hits give low values 0.994 | S. cerevisiae deletion strains, locus YML032C, strain rad52, hits give low values 0.971 | S. cerevisiae deletion strains, locus YML120C, strain ndi1, hits give low values 1.02 | S. cerevisiae deletion strains, locus YML124C, strain tub3, hits give low values 0.999 | S. cerevisiae deletion strains, locus YMR058W, strain fet3, hits give low values 1 | S. cerevisiae deletion strains, locus YMR078C, strain ctf18, hits give low values 0.984 | S. cerevisiae deletion strains, locus YMR125W, strain sto1, hits give low values 0.969 | S. cerevisiae deletion strains, locus YMR129W, hits give low values 0.997 | S. cerevisiae deletion strains, locus YMR205C, strain PFK2, hits give low values 0.959 | S. cerevisiae deletion strains, locus YMR223W, strain ubp8, hits give low values 1.02 | S. cerevisiae deletion strains, locus YMR231W, strain pep5, hits give low values 1 | S. cerevisiae deletion strains, locus YMR263W, strain SAP30, hits give low values 0.987 | S. cerevisiae deletion strains, locus YMR307W, strain GAS1, hits give low values 0.961 | S. cerevisiae deletion strains, locus YNL067W, strain RPL9B, hits give low values 0.971 | S. cerevisiae deletion strains, locus YNL071W, strain lat1, hits give low values 1.01 | S. cerevisiae deletion strains, locus YNL153C, strain GIM3, hits give low values 0.952 | S. cerevisiae deletion strains, locus YNL183C, strain NPR1, hits give low values 0.967 | S. cerevisiae deletion strains, locus YNL209W, strain ssb2, hits give low values 1.01 | S. cerevisiae deletion strains, locus YNL233W, strain BNI4, hits give low values 0.941 | S. cerevisiae deletion strains, locus YNL248C, strain rpa49, hits give low values 1.01 | S. cerevisiae deletion strains, locus YNL250W, strain rad50, hits give low values 0.975 | S. cerevisiae deletion strains, locus YNL271C, strain bni1, hits give low values 0.991 | S. cerevisiae deletion strains, locus YNL298W, strain CLA4, hits give low values 0.997 | S. cerevisiae deletion strains, locus YNL307C, strain MCK1, hits give low values 0.995 | S. cerevisiae deletion strains, locus YNL322C, strain KRE1 (second series), hits give low values 0.995 | S. cerevisiae deletion strains, locus YNL322C, strain KRE1, hits give low values 0.996 | S. cerevisiae deletion strains, locus YNR049C, strain mso1, hits give low values 0.997 | S. cerevisiae deletion strains, locus YNR052C, strain pop2, hits give low values 0.996 | S. cerevisiae deletion strains, locus YOL006C, strain TOP1, hits give low values 0.928 | S. cerevisiae deletion strains, locus YOL012C, strain htz1 0.85 | S. cerevisiae deletion strains, locus YOL147C, strain pex11, hits give low values 1 | S. cerevisiae deletion strains, locus YOR001W, strain rrp6, hits give low values 1.01 | S. cerevisiae deletion strains, locus YOR061W, strain CKA2, hits give low values 0.969 | S. cerevisiae deletion strains, locus YOR069W, strain VPS5, hits give low values 1 | S. cerevisiae deletion strains, locus YOR070C, strain gyp1, hits give low values 1 | S. cerevisiae deletion strains, locus YOR080W, strain dia2, hits give low values 0.99 | S. cerevisiae deletion strains, locus YOR083W, strain WHI5, hits give low values 1.02 | S. cerevisiae deletion strains, locus YOR106W, strain vam3, hits give low values 1.01 | S. cerevisiae deletion strains, locus YOR136W, strain idh2, hits give low values 0.983 | S. cerevisiae deletion strains, locus YOR144C, strain elg1, hits give low values 0.994 | S. cerevisiae deletion strains, locus YOR184W, strain ser1, hits give low values 0.985 | S. cerevisiae deletion strains, locus YOR231W, strain MKK1, hits give low values 1.05 | S. cerevisiae deletion strains, locus YOR265W, strain rbl2, hits give low values 0.993 | S. cerevisiae deletion strains, locus YOR270C, strain vph1, hits give low values 1 | S. cerevisiae deletion strains, locus YOR290C, strain snf2, hits give low values 0.98 | S. cerevisiae deletion strains, locus YOR316C, strain cot1, hits give low values 0.986 | S. cerevisiae deletion strains, locus YPL051W, strain arl3, hits give low values 1.01 | S. cerevisiae deletion strains, locus YPL078C, strain atp4, hits give low values 1.01 | S. cerevisiae deletion strains, locus YPL106C, strain sse1, hits give low values 0.992 | S. cerevisiae deletion strains, locus YPL240C, strain hsp82, hits give low values 0.995 | S. cerevisiae deletion strains, locus YPL256C, strain CLN2, hits give low values 1.03 | S. cerevisiae deletion strains, locus YPR119W, strain clb2, hits give low values 0.985 | S. cerevisiae deletion strains, locus YPR141C, strain kar3, hits give low values 0.99 | S. cerevisiae deletion strains, locus YPR163C, strain tif3, hits give low values 0.996 | S. cerevisiae deletion strains, locus YPR167C, strain met16, hits give low values 0.991 | S. cerevisiae deletion strains, strain wtn01, hits give low values 1.02 | S. cerevisiae strains, strain wild type, hits give low values 0.983
